Shown are actives, neighbours in structure and some others; about 19% of the full set was active somewhere.
ELG1 DNA repair = inhibitors of ELG1-dependent DNA repair in HEK293T cells; HEK293T ELG1-luciferase reporter, luminescence, 16 h; DNA damage induced by 5-fluorouridine; Potency, µM (series often up to 46.1 µM), without a hit: at the highest dose activity change, negative = inhibition, most hits filed as inhibitors; hit rate 2.3% among 330,000; note: potency is the fitted concentration of half-maximal effect; nearly all actives have a fitted effect of over 55% in size
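In this reporter screen, reduction of luminescence relative to DMSO vehicle indicated activity. Compounds and 5-fluorouridine were added together to 2,000 cells per well, incubated for 16 hr at 37 °C, then developed with ONE-Glo.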
DT40 TDP1 CPT = growth inhibition of DT40 Tdp1-/-;hTDP1 cells with camptothecin (screen for TDP1 inhibitors); chicken DT40 Tdp1-/-;hTDP1 cells + 20 nM CPT, ATP luminescence, 48 h; Potency, µM (doses to about 46.2 µM), inactives show at the highest dose activity change, negative = growth inhibition, most hits filed as inhibitors; hit rate 12% among 420,000; AID 686979; note: potency is the fitted concentration of half-maximal effect; nearly all actives have a fitted effect of over 55% in size
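Chicken DT40 Tdp1-/- cells complemented with human TDP1, 400 cells/well, exposed to compounds plus 20 nM camptothecin for at least 48 h at 37 C; viability read as ATP content by CellTiter-Glo luminescence.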
TDP1 cell noCPT = qHTS for Inhibitors of human tyrosyl-DNA phosphodiesterase 1 (TDP1): qHTS in cells in absence of CPT. DT40 Tdp1-/- hTDP1 cells, no CPT, ATP luminescence, 48 h. Potency, µM (titrated, usually from 46.2 µM), without a hit: at the top dose activity change, negative = growth inhibition, most hits filed as inhibitors. hit rate 15% among 420,000. AID 686978, 2013; note: potency is the fitted concentration of half-maximal effect; nearly all actives have a fitted effect of over 55% in size
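Camptothecin absent (DMSO only). Human TDP1-complemented DT40 knockout cells, 400 cells/well, 37 °C for minimum 48 hr; ATP measured via CellTiter-Glo, 30 min dark incubation, luminescence.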
HT1080 IDH1KD tx = toxicity to HT-1080 IDH1 knockdown cells (counter line) | Potency, µM (highest dose often 46.1 µM), for inactives: at the highest dose activity, negative = toxicity, usual class: cytotoxic | AID 686971 | hit rate 2% among 360,000 | HT-1080 IDH1 knockdown viability, ATP luminescence, 48 h;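 note: potency is the fitted concentration of half-maximal effect; 0% = DMSO wells and -100% = cell-free medium wells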
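After a 2 h attachment period, IDH1KD HT-1080 cells took pin-transferred compound for 48 h at 37 °C; ATP-based luminescence after 10 min room-temperature reagent incubation reported viability.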
HT1080NT lethal = kills 2HG-producing HT-1080-NT fibrosarcoma cells; HT-1080-NT fibrosarcoma viability, CellTiter-Glo ATP luminescence, 48 h; Potency, µM (top dose mostly 46.1 µM), for inactives: at the top dose activity, negative = less viability, most hits filed as cytotoxic; hit rate 1.6% among 360,000;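 note: NT is the 2HG producing partner of a matched IDH1 knockdown line; potency is the fitted concentration of half-maximal effect; 0% = DMSO-treated cells and -100% = media-only wells without cells; nearly all actives have a fitted effect of over 55% in size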
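Read-out is CellTiter-Glo luminescence after 10 minutes at room temperature, following 48 hours' compound treatment of HT-1080-NT cells (750 cells/well, RPMI, 5% FBS, 37 degrees C).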
IL-1B inflam inh = inflammasome signaling inhibition, IL-1 beta readout | THP-1 LPS/ATP IL-1B secretion, AlphaLISA, 16 h; stronger effect = lower value | activity change, % at 57.5 µM | hit rate 4.7% among 360,000; in the data active = activity change below about -50%; inconclusive = mostly about -30% to -49%
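THP-1 cells pretreated 1 hr with compounds (up to 57.5 uM final), then stimulated with LPS (250 ng/mL final) plus ATP (1.25 mM final); secreted IL-1B measured by AlphaLISA after 16 hr, decreased signal indicating inhibition.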
Numbers without * were called inactive; ? = inconclusive; / = not tested or not shown; [ ] = dose if it differs, or a comment. Unless noted, calls come from the whole dose curve; as a rule, active = well fitted curve in the direction sought with a large enough effect; inconclusive = small, poorly fitted or top-dose-only effect, or another doubt; inactive = no such curve, though single readings can be large; an effect the other way counts as inactive or inconclusive. Unless noted, % is set by controls: 0 for no effect and ±100 for the full control effect.

SMILES	ELG1 DNA repair	DT40 TDP1 CPT	TDP1 cell noCPT	HT1080 IDH1KD tx	HT1080NT lethal	IL-1B inflam inh
O=C(c1cc2nc(-c3ccco3)cc(C(F)(F)F)n2n1)N1CCN(Cc2ccccc2)CC1	?	18µM*	?	-13%	-11%	-29
Nc1nnc(SC2CC(=O)N(c3ccccc3)C2=O)s1 (stereo not drawn)	0%	7.3µM*	3.3µM*	2%	2%	-89*
COc1ccc(CN(C)Cc2nc(Cc3cccc(F)c3)no2)c2cccnc12	?	12µM*	2.9µM*	-26%	-7%	1
O=C1NC(Cc2ccccc2)c2nc3ccc(F)cc3c(=O)n2-c2cc3ccccc3cc21 (stereo not drawn)	/	5.2µM*	5.2µM*	5.8µM*	5.8µM*	-22
Cc1ccc(S(=O)(=O)Oc2ccccc2-c2ccccc2)cc1	/	16µM*	13µM*	16µM*	?	45
COCCN(C(=O)COC(=O)CCCc1c[nH]c2ccccc12)c1c(N)n(Cc2ccccc2)c(=O)[nH]c1=O	/	-5%	15%	-1%	-1%	3
Cc1ccc(CC(=O)Nc2nnc(-c3ccc(F)cc3)o2)c(C)c1	-20%	?	16µM*	-2%	2%	-1
COc1ccc(Nc2nnc(SCC(=O)c3cc(C)n(CC4CCCO4)c3C)s2)cc1 (stereo not drawn)	?	18µM*	?	-12%	-15%	1
CCCc1nnc(NC(=O)Nc2ccc(OC)cc2)s1	?	-20%	-22%	19%	12%	-3
COc1ccc(N2C(=O)CC(Sc3nnnn3-c3ccc(F)cc3)C2=O)cc1 (stereo not drawn)	8%	1.5µM*	2.9µM*	4.1µM*	16µM*	-16
C=CCn1c(SCc2c(F)cccc2Cl)nnc1-c1ccco1	-17%	21µM*	16µM*	8%	17%	-26
CCc1ccc(C2Sc3ccccc3NC3=C2C(=O)c2ccccc23)cc1 (stereo not drawn)	/	16µM*	?	/	/	/
Cc1ccccc1CNC(=O)c1ccc(Cl)c([N+](=O)[O-])c1	-18%	?	?	3%	1%	/
CCOC(=O)c1ccccc1NC(=O)C(=O)Nc1ccc2nc3n(c(=O)c2c1)CCCCC3	/	5%	-18%	/	/	/
Cc1cccc(NC(=O)c2cnn3ccccc23)c1C	?	1.6µM*	2.1µM*	?	-21%	-53*
O=c1c2cc(Br)ccc2nc(-c2cccc(C(F)(F)F)c2)n1O	?	18µM*	10µM*	?	?	73
O=C(CCl)NCCCCCCCCCNC(=O)CCl	?	4.6µM*	6.5µM*	15µM*	16µM*	-90*
Cc1nc2cnc(Oc3cccc(Cl)c3)nc2n(C[C@H]2CCCO2)c1=O	/	-10%	?	/	/	/
Cc1ccc(S(=O)(=O)NC(C)(C)CN2CCc3ccccc3C2)cc1	0%	?	?	0%	-24%	39
CCCOc1ccc(CSCCNC(=S)Nc2ccccc2)cc1	?	26µM*	23µM*	-24%	-8%	18
C=CCN1C(=O)N(c2ccccc2)C(=O)C1CC(=O)Nc1ccc(OC)cc1 (stereo not drawn)	9%	13%	7%	2%	-1%	-17
O=C(c1ccc2c(c1)OCCO2)C1CCN(C(=O)Nc2ccc(F)cc2)CC1	?	?	18µM*	-4%	-9%	15
COc1cccc(NC(=O)CC(=O)Nc2ccc3nc4n(c(=O)c3c2)CCCCC4)c1	/	3%	-8%	/	/	/
C=CCOn1c(=O)c(-c2ccccc2)[n+]([O-])c2ccccc21	0%	5%	-9%	8%	11%	13
O=C(O)c1ccc(CNC(=O)C2CCCN2C(=O)OCc2ccccc2)cc1 (stereo not drawn)	14%	5%	5%	14%	?	-5
SMILES	ELG1 DNA repair	DT40 TDP1 CPT	TDP1 cell noCPT	HT1080 IDH1KD tx	HT1080NT lethal	IL-1B inflam inh
CCCCC(=O)N(C)c1c(CC)nc2c(OCC(=O)N3CCOCC3)cccn12	/	-6%	1%	16%	-4%	31
COc1ccc(/C=N/NC(=O)c2ccc(CSc3nc(C)cc(C)n3)cc2)c(OC)c1OC	?	?	?	?	?	12
CCc1ccc(NC(=O)CN2C(=O)c3cccc4cccc2c34)cc1	/	-19%	-29%	/	/	/
COc1ccccc1NC(=O)Nc1ccc(NC(=O)c2ccccc2O)cc1	-1%	-27%	29µM*	-15%	-10%	?
C=Cc1ccc(Cn2c(C(=O)O)c(CNCc3ccccc3)c3ccc(OC)cc32)cc1	/	?	15µM*	/	/	/
N#Cc1ccc(NC(=O)Cn2cnc(S(=O)(=O)N3CCc4ccccc43)c2)cc1	-7%	?	?	-23%	?	48
O=C(CCN1C(=O)/C(=C\c2ccccc2)SC1=S)NNC(=O)c1ccccc1O	-15%	21µM*	26µM*	?	?	38
CC(C)(C=O)C1=CC(=O)c2ccccc2C1=O	?	0.18µM*	0.41µM*	13µM*	-29%	-103*
C[C@@H]1CN([C@@H](C)CO)C(=O)c2cc(C#Cc3cccc(F)c3)cnc2O[C@@H]1CN(C)CC1CCOCC1	/	16µM*	?	-22%	-18%	?
CSc1cccc(NC(=O)C2CCN(c3ncnc4c3nc3n4CCCCC3)CC2)c1	/	?	-56%	/	/	/
O=C(NNC(=S)NC(=O)c1ccccc1)c1ccc([N+](=O)[O-])cc1	43%	13µM*	12µM*	-27%	-30%	47
COc1ccc(NC(=O)CN2CCN(CC(=O)Nc3ccc(F)cc3)CC2)c(OC)c1	-3%	?	?	8%	9%	-6
CC(C)NC(=O)N(C)C[C@H]1Oc2ccc(NS(=O)(=O)c3ccccc3)cc2C(=O)N([C@H](C)CO)C[C@@H]1C	25%	-3%	-6%	17%	6%	13
COc1ccc(/C=C/C(=O)c2ccc(OC)cc2OC)cc1	18%	?	?	-29%	-26%	-105*
COCc1ccc(C(=O)N2CCCC(Nc3ccc4c(c3)OCCO4)C2)o1 (stereo not drawn)	14%	-2%	-8%	9%	1%	-3

From PubChem
